Holding throughout (assay): NCI-60 one-dose screen, 48 h (100 = growth as untreated, 0 = no growth, -100 = all killed)
Holding throughout (details): 10 µM unless noted

The test system of assay [1] is HCT-15 colon.
The test system of assay [2] is HT29 colon.
Assay [3] deals with SNB-75 CNS.
In assay [4] the test system is SNB-19 CNS.
For assay [5], the system named is U251 CNS.
In assay [6] the test system is PC-3 prostate.
For assay [7], the system named is SK-MEL-5 melanoma.
The subject of assay [8] is UACC-62 melanoma.
The test system of assay [9] is LOX IMVI melanoma.
Assay [10] deals with SK-MEL-28 melanoma.
In assay [11] the test system is SK-MEL-2 melanoma.
Assay [12] relates to EKVX NSCLC.
Assay [13] concerns SN12C renal.
In assay [14] the test system is UO-31 renal.
In assay [15] the test system is TK-10 renal.
For assay [16], the system named is ACHN renal.
For assay [17], the system named is CAKI-1 renal.
The test system of assay [18] is CCRF-CEM leukemia.
Assay [19] deals with MOLT-4 leukemia.

These results are taken from PubChem BioAssay (NCI).

About 83,000 compounds went through this panel and 20% of them were active in at least one assay; those are over-represented in the sample as a whole.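 Interpretation: 100, growth as untreated; towards 0, rising growth inhibition; 0, no net growth; 0 to -100, cell death. Compounds scoring below 10 were considered active.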 Values without a mark were called inactive. Active and inactive are the calls of the source.

Take `C=C1C(=O)O[C@H]2[C@H]1CC/C(COC(=O)NCc1c[nH]c3ccc(Br)cc13)=C\CC[C@@]1(C)O[C@@H]21`: the growth was -70.2% (active) in assay [1]; -76.6% (active) in assay [2]; -5.16% (active) in assay [3]; 40.2% in assay [4]; 3.96% (active) in [5]; 15.4% in [6]. The growth in [7] was -27.1% (active); in [8], -63% (active); in [9], -82% (active); in assay [10], -33.5% (active); in assay [11], 1.8% (active); in [12], -16.5% (active). The growth was -43.2% (active) in assay [13]; -98.3% (active) in assay [14]; -68.7% (active) in assay [15]; -71.2% (active) in [16]; -92.8% (active) in [17]; -13.1% (active) in assay [18]. For the same molecule, the growth in assay [19] was -2.46% (active).
Regarding `Cc1cc(C(=O)/C=C/c2ccc[nH]2)ccc1-n1ccc(C(F)(F)F)n1`, the growth in assay [1] was 84.1%; in assay [2], 89.9%; in assay [3], 63.2%; in assay [4], 85.1%; in [5] it was 25.9%; in assay [6], 6.59% (active). In addition, the growth was 98.2% in assay [7]; 84% in assay [8]; 90.8% in assay [9]; 100% in assay [10]; 96.5% in assay [11]; 87.4% in assay [12]. Further, the growth in assay [13] is 63.4%; in assay [14] it was -92.1% (active); in assay [15] it was 95.6%; in assay [16], 98.9%; in assay [17], 83.8%; in assay [18], 13.1%. Moreover, the growth in assay [19] is 70.6%.
`S=c1cc(S)c2cc(Br)ccc2[nH]1`: the growth was 99.8% in [1]; 96.9% in [2]; 105% in assay [3]; 94.1% in assay [4]; 98.3% in assay [5]; 78.8% in [6]. In addition, the growth in assay [7] was 89%; in assay [8], 83.4%; in assay [9], 95.9%; in assay [10] it was 98%; in assay [11], 93.9%; in assay [12], 105%. Further, the growth in assay [13] was 98.8%; in assay [14], 86.8%; in [15], 125%; in [16], 90.4%; in [17], 101%; in assay [18], 100%. Moreover, the growth in assay [19] was 98.7%.
As for `COc1cc2nc(-c3ccc(C(F)(F)F)cc3)cc(OCCN3CCCCC3)c2cc1OC`, the growth in assay [1] is 43.7%; in assay [2], 46.4%; in assay [3] it was 54.4%; in assay [4], 91.1%; in [5], 72.3%; in assay [6], 61.3%. Moreover, the growth in assay [7] was 70.4%; in assay [8], 89.7%; in [9], -15.5% (active); in [10], 70.2%; in assay [11], 105%; in assay [12], 62.4%. The growth in [13] was 63.6%; in assay [14] it was 54.3%; in assay [15], 93.9%; in assay [16], 81.4%; in assay [17] it was 45.2%; in assay [18] it was 78.8%. Also, the growth in assay [19] is 65.3%.
As for `COc1ccc(-c2[nH][nH]c(=O)c2-c2nc3ccccc3s2)cc1`, the growth in assay [1] was 95.4%; in assay [2], 106%; in assay [3], 88.9%; in assay [4], 102%; in [5] it was 101%; in [6], 102%. In addition, the growth is 102% in [7]; 98% in [8]; 99.9% in [9]; 112% in [10]; 104% in assay [11]; 99.9% in [12]. Besides, the growth in [13] is 98.4%; in [14], 86.6%; in assay [15], 108%; in assay [16], 106%; in [17], 88%; in assay [18] it was 99.1%. Further, the growth in assay [19] was 102%.
Turning to `COc1cc2nc(-c3ccc(Cl)cc3)cc(OCCCN3CCCC3)c2cc1OC`, the growth in assay [1] is 20.4%; in assay [2], 23.8%; in assay [3], 8.25% (active); in assay [4] it was 67.9%; in [5], 54.4%; in assay [6], 41.9%. In addition, the growth is -8.4% (active) in assay [7]; -66.1% (active) in [8]; -32.7% (active) in assay [9]; 63.7% in assay [10]; 71.1% in [11]; 65.8% in assay [12]. The growth in [13] was 37.9%; in [14] it was 42.3%; in [15], 101%; in assay [16], 35.5%; in assay [17], 3.85% (active); in assay [18], 44.6%. Moreover, in assay [19], the growth is 40.4%.
Regarding `Cc1ccc(NC(C(=O)c2ccccc2)c2ccccc2)cc1` (stereo not drawn), the growth was 86.4% in assay [1]; 46.9% in assay [2]; 66.3% in assay [3]; 47.9% in assay [4]; 29.7% in assay [5]; 37.6% in assay [6]. For the same molecule, the growth in [7] is 22.1%; in assay [8], 39.1%; in assay [9], 50.5%; in [10], 52.8%; in assay [11], 36.1%; in assay [12], 20.5%. The growth was 50.1% in assay [13]; 78.9% in assay [14]; 74.6% in assay [15]; 85% in [16]; 66.7% in assay [17]; 65.2% in assay [18]. In addition, the growth in assay [19] was 74.6%.
